# Results filed as inconclusive are left out. Entries that show only a call come without a potency. The source made the active and inactive calls. Unless noted, calls come from the whole dose curve; as a rule, active = well fitted curve in the direction sought with a large enough effect in the repeat runs; inconclusive = weak or mixed curves; inactive = no such curve, though single readings can be large; an effect the other way counts as inactive or inconclusive.
# What was measured:
# [1] = molecular target: Aryl hydrocarbon receptor (Homo sapiens) (UniProt P35869); assay: qHTS assay to identify small molecule that activate the aryl hydrocarbon receptor (AhR) signaling pathway (AID 743085); note: nearly all actives have a fitted effect of over 15% in size; note: potency is the fitted concentration of half-maximal effect;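 for activation: HG2L7.5c1 human HepG2 liver cells with stably integrated DRE-driven firefly reporter; series mostly up to about 70 µM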
# How it was run: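 Cell line HG2L7.5c1 (human hepatoma, 20× DRE-luc). Plated, 5 h 37C, compound/DMSO added, 24 h 37C. CellTiter-Fluor 30 min 37C → fluorescence; then ONE-Glo 30 min RT → luminescence.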
# [2] = qHTS assay to identify small molecule that activate the aryl hydrocarbon receptor (AhR) signaling pathway - cell viability counter screen (AID 743086);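 note: HepG2 liver cells carrying the AhR DRE luciferase reporter; series mostly up to about 70 µM; nearly all actives have a fitted effect of over 45% in size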
# How it was run: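 Cytotoxicity counter screen: CellTiter-Fluor signal (30 min, 37 C) in 4000 HepG2 cells/well carrying the DRE-luciferase reporter, following 24 h compound exposure at 37 C.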
# [3] = molecular target: Peroxisome proliferator-activated receptor gamma (Homo sapiens) (UniProt P37231); assay: qHTS assay to identify small molecule agonists of the peroxisome proliferator-activated receptor gamma (PPARg) signaling pathway (AID 743094; active = well fitted activation curve with a large enough effect in the signal ratio in the repeat runs, not every such curve was filed as active; the % refers to the signal ratio)
# How it was run: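 HEK293H PPARg-bla cells, 5 h settle at 37C/5% CO2; compound (DMSO) 17 h, 37C; B/G FRET substrate 1 h RT; fluorescence intensity read-out. qHTS format.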
# [4] = qHTS assay to identify small molecule antagonists of the peroxisome proliferator-activated receptor gamma (PPARg) signaling pathway - cell viability counter screen (AID 743194); note: nearly all actives have a fitted effect of over 55% in size
# How it was run: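 Viability was measured as CellTiter-Glo luminescence in GeneBLAzer PPARg UAS-bla HEK293H cells. These cells had been exposed 17 h at 37 C to compounds together with rosiglitazone at 50 nM final, with the beta-lactamase readout taken in the same wells.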
# [5] = qHTS assay for small molecule agonists of the antioxidant response element (ARE) signaling pathway - cell viability counter screen (AID 743203; calls by dose curve; note: nearly all actives have a fitted effect of over 55% in size)
# How it was run: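 Luminescence read-out (CellTiter-Glo, 30 min at room temperature) measured cell viability in the same wells as the ARE beta-lactamase reporter. HepG2 ARE-bla cells were treated with compounds for 16 hrs at 37C/5% CO2.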
# [6] = qHTS assay for small molecule activators of the heat shock response signaling pathway - cell viability counter screen (AID 743209); note: nearly all actives have a fitted effect of over 50% in size
# How it was run: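 HSE-bla HeLa; 1500 cells/well; overnight 37 C, 5% CO2; compound 5 h 37 C; LiveBLAzer B/G substrate 2.5 h RT; CellTiter-Glo 30 min RT; luminescence.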
# [7] = qHTS assay for small molecule activators of the heat shock response signaling pathway (AID 743210; active = well fitted activation curve with a large enough effect in the signal ratio in the repeat runs, with a control signal flat, not every such curve was filed as active; the % refers to the signal ratio;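 note: HeLa cells with beta-lactamase reporter driven by heat shock elements; series mostly up to about 63 µM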)
# How it was run: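 Fluorescence from a cleaved B/G FRET substrate (2.5 h, room temp) reports HSE-driven beta-lactamase in HeLa cells treated 5 h at 37 C with DMSO-dissolved compounds.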
# [8] = qHTS assay to identify small molecule agonists of the peroxisome proliferator-activated receptor delta (PPARd) signaling pathway - cell viability counter screen (AID 743211); note: nearly all actives have a fitted effect of over 55% in size
# How it was run: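 HEK293H PPARd-bla, 3000 cells/well; 5 h preincubation 37C/5% CO2; cpd in DMSO, 17 h 37C; B/G FRET substrate 2 h RT; CellTiter-Glo 30 min RT, luminescence.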
# [9] = qHTS assay to identify small molecule antagonists of the peroxisome proliferator-activated receptor delta (PPARd) signaling pathway - cell viability counter screen (AID 743213); note: nearly all actives have a fitted effect of over 50% in size
# How it was run: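 PPARd-bla HEK293H cells were treated with compounds plus agonist L165041 (300 nM final) for 17 h at 37 C. Viability was then read in the same wells by CellTiter-Glo luminescence after 30 min at room temperature.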
# [10] = molecular target: Peroxisome proliferator-activated receptor delta (Homo sapiens) (UniProt Q03181); assay: qHTS assay to identify small molecule antagonists of the peroxisome proliferator-activated receptor delta (PPARd) signaling pathway (AID 743215; active = well fitted inhibition curve with a large enough effect in the signal ratio in the repeat runs, not every such curve was filed as active; the % refers to the signal ratio;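 note: cells stimulated with agonist L165041 at 300 nM final during compound exposure; series mostly up to about 62 µM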)
# How it was run: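 HEK293H GeneBLAzer PPARd UAS-bla reporter cells; cpd + L165041 300 nM final, 17 h 37 C; LiveBLAzer B/G FRET substrate 2 h RT; fluorescence intensity read-out. Antagonist mode.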
# [11] = qHTS assay to identify small molecule agonists of the farnesoid-X-receptor (FXR) signaling pathway - cell viability counter screen (AID 743218); note: nearly all actives have a fitted effect of over 45% in size
# How it was run: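 Luminescence from CellTiter-Glo, read after 30 min at RT, reports viability of GeneBLAzer FXR-UAS-bla HEK 293T cells treated 16 h with compounds in the wells used for the beta-lactamase reporter.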
# [12] = qHTS assay to identify small molecule antagonists of the farnesoid-X-receptor (FXR) signaling pathway - cell viability counter screen (AID 743221; active = well fitted cell-killing curve with a large enough effect in the repeat runs, not every such curve was filed as active; note: nearly all actives have a fitted effect of over 50% in size)
# How it was run: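 Luminescence from CellTiter-Glo measures cytotoxicity in GeneBLAzer FXR-UAS-bla HEK 293T cells. Cells were exposed to compounds with 50 uM chenodeoxycholic acid (final) for 16 h at 37 C, in wells also used for the reporter readout.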
# [13] = molecular target: Vitamin D3 receptor (Homo sapiens) (UniProt P11473); assay: qHTS assay to identify small molecule agonists of the vitamin D receptor (VDR) signaling pathway (AID 743222; calls by dose curve)
# How it was run: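 Beta-lactamase reporter readout (LiveBLAzer B/G FRET, 2 h RT) in VDR-bla cells after 16 h compound treatment at 37C, 5% CO2; cells pre-incubated 4 h before pin transfer of DMSO solutions.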
# [14] = qHTS assay to identify small molecule agonists of the vitamin D receptor (VDR) signaling pathway - cell viability counter screen (AID 743224); note: series mostly up to about 63 µM; nearly all actives have a fitted effect of over 50% in size
# How it was run: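 Cytotoxicity counter screen: VDR-bla cells, 16 h compound exposure at 37C, 5% CO2; CellTiter-Glo luminescence, 30 min RT, same wells as bla read.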
# [15] = qHTS assay for small molecule agonists of the antioxidant response element (ARE) signaling pathway (AID 743202; active = well fitted activation curve with a large enough effect in the signal ratio in the repeat runs, not every such curve was filed as active; the % refers to the signal ratio; note: potency is the fitted concentration of half-maximal effect)
# How it was run: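 Beta-lactamase reporter activity, read as fluorescence intensity, reflects ARE/Nrf2 pathway induction in HepG2 cells after 16 h compound exposure at 37 C; substrate loading was 2 h at room temperature.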
# [16] = molecular target: Peroxisome proliferator-activated receptor delta (Homo sapiens) (UniProt Q03181); assay: qHTS assay to identify small molecule agonists of the peroxisome proliferator-activated receptor delta (PPARd) signaling pathway (AID 743212; calls by dose curve)
# How it was run: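 Steps: seed PPARd-bla HEK293H cells; incubate 5 h, 37 C, 5% CO2; add compounds in DMSO; incubate, 37 C; add LiveBLAzer B/G FRET substrate; hold 2 h at room temperature; measure fluorescence.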
# [17] = molecular target: Vitamin D3 receptor (Homo sapiens) (UniProt P11473); assay: qHTS assay to identify small molecule antagonists of the vitamin D receptor (VDR) signaling pathway (AID 743223; active = well fitted inhibition curve with a large enough effect in the signal ratio in the repeat runs, not every such curve was filed as active; the % refers to the signal ratio)
# How it was run: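 Antagonist mode uses 1alpha,25-dihydroxyvitamin D3 at 3 nM final as stimulus. VDR-bla cells receive compounds in DMSO, incubate 16 h at 37C, then a beta-lactamase FRET substrate for 2 h at room temperature before fluorescence measurement.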
# [18] = molecular target: Bile acid receptor (Homo sapiens) (UniProt Q96RI1); assay: qHTS assay to identify small molecule antagonists of the farnesoid-X-receptor (FXR) signaling pathway (AID 743217; active = well fitted inhibition curve with a large enough effect in the signal ratio in the repeat runs, not every such curve was filed as active; the % refers to the signal ratio)
# How it was run: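 Read-out: beta-lactamase FRET fluorescence (LiveBLAzer B/G substrate, 2 h, room temperature) in GeneBLAzer FXR-UAS-bla HEK 293T cells. Compounds were co-dosed with 50 uM chenodeoxycholic acid (final) and incubated 16 h at 37 °C.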
# [19] = molecular target: Bile acid receptor (Homo sapiens) (UniProt Q96RI1); assay: qHTS assay to identify small molecule agonists of the farnesoid-X-receptor (FXR) signaling pathway (AID 743220; active = well fitted activation curve with a large enough effect in the signal ratio in the repeat runs, not every such curve was filed as active; the % refers to the signal ratio)
# How it was run: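 FXR-UAS-bla HEK 293T cells carrying a UAS-driven beta-lactamase reporter were plated for 5 h at 37C/5% CO2, then exposed to DMSO-dissolved Tox21 10K compounds for 16 h at 37C. A LiveBLAzer B/G FRET substrate was loaded for 2 h at room temperature before fluorescence reading.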
# [20] = molecular target: Peroxisome proliferator-activated receptor gamma (Homo sapiens) (UniProt P37231); assay: qHTS assay to identify small molecule antagonists of the peroxisome proliferator-activated receptor gamma (PPARg) signaling pathway (AID 743191; calls by dose curve; note: series mostly up to about 63 µM; nearly all actives have a fitted effect of over 30% in size)
# How it was run: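 Beta-lactamase reporter under UAS control in HEK293H PPARg-bla cells; compound treatment 17 h at 37C. Read-out: fluorescence intensity after 1 h room-temperature incubation with LiveBLAzer B/G FRET substrate.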
# Sequence of Peroxisome proliferator-activated receptor delta (Homo sapiens) (Q03181 whole entry, looked up): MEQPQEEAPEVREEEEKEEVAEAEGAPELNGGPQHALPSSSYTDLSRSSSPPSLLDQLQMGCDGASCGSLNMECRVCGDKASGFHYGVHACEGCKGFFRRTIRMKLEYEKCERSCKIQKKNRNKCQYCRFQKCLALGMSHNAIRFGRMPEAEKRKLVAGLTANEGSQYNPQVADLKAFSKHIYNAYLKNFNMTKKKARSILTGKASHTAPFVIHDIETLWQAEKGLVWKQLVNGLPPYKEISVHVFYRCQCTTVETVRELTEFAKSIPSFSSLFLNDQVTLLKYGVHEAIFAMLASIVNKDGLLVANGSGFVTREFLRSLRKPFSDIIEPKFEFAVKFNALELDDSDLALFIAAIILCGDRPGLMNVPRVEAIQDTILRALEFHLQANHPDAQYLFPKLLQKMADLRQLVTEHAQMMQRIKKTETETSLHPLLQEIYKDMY
# Sequence of Aryl hydrocarbon receptor (Homo sapiens) (P35869 whole entry, looked up): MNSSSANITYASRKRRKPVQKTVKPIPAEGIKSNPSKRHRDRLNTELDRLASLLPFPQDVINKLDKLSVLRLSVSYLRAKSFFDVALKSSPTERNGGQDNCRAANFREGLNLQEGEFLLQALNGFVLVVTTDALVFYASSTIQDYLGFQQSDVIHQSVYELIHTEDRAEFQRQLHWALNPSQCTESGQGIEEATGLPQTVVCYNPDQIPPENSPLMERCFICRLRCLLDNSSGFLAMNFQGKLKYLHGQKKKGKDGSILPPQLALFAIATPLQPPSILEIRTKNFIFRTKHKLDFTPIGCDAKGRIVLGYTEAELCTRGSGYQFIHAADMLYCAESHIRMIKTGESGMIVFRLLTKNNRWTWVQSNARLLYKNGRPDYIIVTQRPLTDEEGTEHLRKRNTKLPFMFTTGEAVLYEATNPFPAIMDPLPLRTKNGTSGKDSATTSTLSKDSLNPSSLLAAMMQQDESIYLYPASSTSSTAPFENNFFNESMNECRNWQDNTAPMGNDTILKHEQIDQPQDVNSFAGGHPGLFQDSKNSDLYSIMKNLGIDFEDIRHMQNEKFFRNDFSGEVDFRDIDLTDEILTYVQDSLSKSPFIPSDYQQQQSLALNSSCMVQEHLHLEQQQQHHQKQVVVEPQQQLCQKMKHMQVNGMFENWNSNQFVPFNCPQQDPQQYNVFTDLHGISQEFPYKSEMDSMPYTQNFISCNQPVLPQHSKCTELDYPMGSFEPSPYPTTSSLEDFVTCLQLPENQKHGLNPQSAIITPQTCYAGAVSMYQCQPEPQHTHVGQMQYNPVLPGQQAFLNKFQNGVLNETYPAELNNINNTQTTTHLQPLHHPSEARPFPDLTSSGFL
# Sequence of Peroxisome proliferator-activated receptor gamma (Homo sapiens) (P37231 whole entry, looked up): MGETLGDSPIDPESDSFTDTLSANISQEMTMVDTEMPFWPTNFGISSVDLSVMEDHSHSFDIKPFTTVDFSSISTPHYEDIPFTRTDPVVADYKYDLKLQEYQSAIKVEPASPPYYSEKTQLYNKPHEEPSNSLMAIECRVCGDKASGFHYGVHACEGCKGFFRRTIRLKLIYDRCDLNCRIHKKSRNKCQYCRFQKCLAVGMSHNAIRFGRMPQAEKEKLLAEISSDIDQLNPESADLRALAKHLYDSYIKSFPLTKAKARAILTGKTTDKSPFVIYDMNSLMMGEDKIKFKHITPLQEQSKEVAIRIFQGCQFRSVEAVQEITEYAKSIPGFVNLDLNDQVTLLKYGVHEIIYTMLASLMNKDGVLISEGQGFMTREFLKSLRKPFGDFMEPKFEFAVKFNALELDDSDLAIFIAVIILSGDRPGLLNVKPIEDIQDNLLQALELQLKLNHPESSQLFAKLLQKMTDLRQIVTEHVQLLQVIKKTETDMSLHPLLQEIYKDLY
# Sequence of Vitamin D3 receptor (Homo sapiens) (P11473 whole entry, looked up): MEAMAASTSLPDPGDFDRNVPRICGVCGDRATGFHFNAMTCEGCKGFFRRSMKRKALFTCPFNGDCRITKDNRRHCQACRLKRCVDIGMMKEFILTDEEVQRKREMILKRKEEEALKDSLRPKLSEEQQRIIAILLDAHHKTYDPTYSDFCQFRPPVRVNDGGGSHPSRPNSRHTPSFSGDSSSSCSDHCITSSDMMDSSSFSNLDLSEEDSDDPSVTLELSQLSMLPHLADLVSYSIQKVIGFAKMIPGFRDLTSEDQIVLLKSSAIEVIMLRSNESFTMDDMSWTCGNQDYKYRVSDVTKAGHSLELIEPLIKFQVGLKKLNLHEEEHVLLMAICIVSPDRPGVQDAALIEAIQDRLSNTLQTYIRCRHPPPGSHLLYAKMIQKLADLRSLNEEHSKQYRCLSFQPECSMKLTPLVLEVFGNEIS
# Sequence of Bile acid receptor (Homo sapiens) (Q96RI1 whole entry, looked up): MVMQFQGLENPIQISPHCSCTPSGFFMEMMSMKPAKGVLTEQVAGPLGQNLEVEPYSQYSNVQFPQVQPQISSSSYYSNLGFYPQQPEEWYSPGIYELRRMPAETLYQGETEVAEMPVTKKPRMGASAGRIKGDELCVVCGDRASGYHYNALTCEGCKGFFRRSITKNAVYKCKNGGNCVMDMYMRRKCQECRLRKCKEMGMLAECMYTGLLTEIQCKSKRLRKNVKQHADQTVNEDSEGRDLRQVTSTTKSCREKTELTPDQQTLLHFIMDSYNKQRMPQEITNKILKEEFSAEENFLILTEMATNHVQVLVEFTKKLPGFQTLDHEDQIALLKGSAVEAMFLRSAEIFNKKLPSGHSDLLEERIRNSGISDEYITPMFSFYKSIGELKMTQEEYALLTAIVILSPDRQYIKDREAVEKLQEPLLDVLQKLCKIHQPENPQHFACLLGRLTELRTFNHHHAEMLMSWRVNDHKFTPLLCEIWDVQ
Structure (SMILES),Potency [1],outcome [2],Potency [3],Potency [4],Potency [5],outcome [6],Potency [7],Potency [8],Potency [9],outcome [10],Potency [11],outcome [12],outcome [13],Potency [14],Potency [15],outcome [16],outcome [17],outcome [18],outcome [19],Potency [20]
CCOC(=O)C(Br)c1ccccc1 (centres undefined),inactive,inactive,inactive,inactive,inactive,inactive,inactive,inactive,inactive,inactive,inactive,inactive,inactive,inactive,–,–,–,–,–,–
NS(=O)(=O)c1cc(-c2nn[nH]n2)c(NCc2cccs2)cc1Cl,inactive,inactive,–,inactive,inactive,inactive,inactive,–,inactive,inactive,inactive,inactive,–,inactive,10.6 µM (active),inactive,inactive,–,–,–
CC(C)(C)C1CCCCC1=O (centres undefined),inactive,inactive,–,inactive,inactive,inactive,inactive,inactive,inactive,–,inactive,inactive,–,inactive,inactive,inactive,–,–,–,–
CCCCNc1cc(C(=O)O)cc(S(N)(=O)=O)c1Oc1ccccc1,inactive,inactive,–,inactive,inactive,inactive,inactive,inactive,inactive,–,inactive,inactive,inactive,inactive,inactive,–,inactive,–,–,–
CC(C)C1=CC2=CC[C@@H]3[C@](C)(CCC[C@@]3(C)C(=O)O)[C@H]2CC1,inactive,inactive,inactive,inactive,inactive,inactive,–,inactive,inactive,–,–,inactive,–,inactive,–,–,inactive,–,–,–
O=C1CCC(C2CCCCC2)CC1,inactive,inactive,inactive,–,inactive,inactive,inactive,inactive,inactive,inactive,–,inactive,–,inactive,–,inactive,inactive,inactive,inactive,–
C1CCOC1,inactive,inactive,–,inactive,inactive,inactive,inactive,inactive,inactive,–,inactive,inactive,–,–,inactive,–,inactive,–,inactive,–
O=C(O)CN(CCN(CC(=O)O)CC(=O)O)CCN(CC(=O)O)CC(=O)O,inactive,inactive,–,inactive,inactive,–,inactive,inactive,inactive,–,inactive,inactive,inactive,inactive,–,–,–,–,–,inactive
CCc1cc(Cl)c(OC)c(C(=O)NC[C@@H]2CCCN2CC)c1O,inactive,inactive,inactive,inactive,–,–,inactive,inactive,inactive,inactive,–,–,inactive,inactive,inactive,inactive,inactive,–,–,–
CCOC(=O)CS,inactive,inactive,inactive,inactive,–,inactive,inactive,–,inactive,inactive,inactive,inactive,inactive,inactive,inactive,inactive,inactive,inactive,inactive,–
CC(C)NCC(O)COc1ccc(CCOCC2CC2)cc1 (centres undefined),inactive,inactive,–,inactive,inactive,–,inactive,inactive,inactive,–,inactive,inactive,inactive,inactive,inactive,–,inactive,–,–,–
OCCN(CCO)CCN(CCO)CCO,inactive,inactive,inactive,inactive,inactive,inactive,inactive,inactive,inactive,–,inactive,inactive,inactive,inactive,–,–,inactive,–,–,–
COC(=O)c1ccc(OC)cc1,inactive,inactive,–,inactive,inactive,–,inactive,inactive,inactive,–,inactive,–,inactive,inactive,inactive,–,–,–,inactive,–
CCOc1ccc(NC(N)=O)cc1,inactive,inactive,inactive,inactive,–,inactive,inactive,inactive,–,–,inactive,inactive,inactive,inactive,inactive,–,–,–,inactive,–
CCOC(=O)[C@H](CCc1ccccc1)N[C@@H](C)C(=O)N1Cc2cc(OC)c(OC)cc2C[C@H]1C(=O)O,9.44 µM (active),inactive,–,inactive,–,inactive,inactive,inactive,inactive,–,inactive,inactive,inactive,inactive,–,inactive,inactive,–,–,inactive
COc1ccc2nc(NC(=O)Nc3ccccc3)sc2c1,10.6 µM (active),inactive,inactive,inactive,inactive,inactive,–,inactive,inactive,–,inactive,inactive,inactive,inactive,–,–,inactive,–,–,–
COC(=O)/C=C(/C)N,–,–,–,inactive,–,–,inactive,inactive,inactive,inactive,inactive,inactive,inactive,inactive,inactive,inactive,inactive,–,inactive,inactive
FC(F)(F)c1ccccc1,–,inactive,–,inactive,inactive,–,inactive,inactive,inactive,inactive,inactive,inactive,inactive,inactive,–,inactive,inactive,–,–,inactive
N#CSCC(=O)O,–,–,–,inactive,inactive,inactive,–,inactive,inactive,–,inactive,inactive,–,inactive,inactive,inactive,–,–,inactive,–
